Source: PubChem BioAssay (NCI)
The panel holds about 83,000 compounds, 20% with a hit somewhere; the sample as a whole holds those more often.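 Negative percent growth values reflect cell death: -40 means 40% of the cells present at the start died, and -100 means all died.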 Unmarked numbers belong to inactive results. Active and inactive are the calls of the source. How the source made its calls: active means growth percent below 10; inactive means the rest.

tested on: UO-31 renal; test: NCI-60 one-dose screen, 48 h (100 = growth as untreated, 0 = no growth, -100 = all killed); details: 10 µM unless noted

Structure (SMILES)	growth
NC(=O)CSSCC(N)=O	93%
C=C(C)[C@@H]1CC[C@]2(C(=O)N3CCN(C)CC3)CC[C@]3(C)[C@H](CC[C@@H]4[C@@]5(C)CC[C@H](O)C(C)(C)[C@@H]5CC[C@]43C)[C@@H]12	-86.1% (active)
O=C1Nc2cc(Cl)ccc2/C1=C\c1c(-c2ccc(F)cc2)nc2ccccn12	28.7%
CCc1ccc(-c2cn3ccnc3c(-c3ccc4ncn(Cc5ccccc5)c4c3)n2)cc1	42.2%
CCOC(=O)c1cc(C(=O)c2ccc(OC)c(OC)c2)n2ccc(/C=C/c3cc[n+](CC(=O)c4ccc(OC)c(OC)c4)cc3)cc12	82.7%
COc1cc(/C=C\c2cc(OC)c(OC)c(OC)c2)cc(NC(=O)/C=C/c2cc(OC)c(OC)c(OC)c2)c1OC	24.9%
CN1C(N2CCN(S(=O)(=O)c3ccccc3)CC2)=NS(=O)(=O)c2ccccc21	72.4%
O=C1Nc2ccccc2/C1=C\c1c(-c2ccc(F)cc2)nc2ccccn12	41%
OCc1cnc2ccccc2c1NC1CCCCCC1	67.1%
Oc1c(Cl)cc(Cl)c(Cl)c1CNCCNCc1c(O)c(Cl)cc(Cl)c1Cl	0.579% (active)
CN1[C@@H]2CC[C@H]1/C(=C\c1ccccc1)C(=O)/C2=C/c1ccccc1	55.4%
O=C1c2c(c3c4cccc(F)c4[nH]c3c3ccc4ccccc4c23)C(=O)N1O	30.4%
CN(C)CCC(=O)c1ccc([N+](=O)[O-])cc1	85.9%
Cc1ccc(-c2nc3ccccn3c2/C=C2/C(=O)Nc3cc(Cl)ccc32)cc1	62.5%
CC(=O)[C@@H]1CC[C@]2(C(N)=O)CC[C@]3(C)[C@H](CC[C@@H]4[C@@]5(C)CCCNC(C)(C)[C@@H]5CC[C@]43C)[C@@H]12	76.5%
CC(C)N1C(=O)S/C(=C2/SC(=O)N(C(C)C)C2=O)C1=O	87.7%
NS(=O)(=O)c1ccc(CCN2C(=O)C3C(C2=O)C2(Cl)C(Cl)=C(Cl)C3(Cl)C2(Cl)Cl)cc1 (stereo not given)	85.8%
Nc1c(S(=O)(=O)O)cc2c3c(cccc13)C(=O)OC2=O	86.7%

Structure (SMILES)	growth
O=C(CCN1CCCC1)c1ccc([N+](=O)[O-])cc1	87.3%
O=C1Nc2ccc(F)cc2/C1=C\c1c(-c2ccccc2)nc2ccccn12	46.6%
O=Cc1ccc(-c2cn3ccnc3c(-c3ccc4ncn(Cc5ccccc5)c4c3)n2)cc1	17.8%
N#C/C(=C\c1ccc(C(F)(F)F)cc1)c1cc2ccccc2[nH]1	92.9%
O=C1c2cccc3c(-c4ccc5c(c4)ncn5C4CCCCC4)ccc(c23)C(=O)N1c1nc2ccccc2s1	56.3%
Cc1cccc(-c2cn3ccnc3c(-c3ccc4ncn(Cc5ccccc5)c4c3)n2)c1	58.3%
CCOC(=O)C1=C(CCl)NC(=O)NC1c1ccc2c(c1)OCO2 (stereo not given)	56.9%
CCCN1[C@@H]2CC[C@H]1/C(=C\c1ccc(OC)c(OC)c1)C(=O)/C2=C/c1ccc(OC)c(OC)c1	33.6%
COc1ccc(C(=O)C2C(C#N)C(C#N)C3c4ccccc4C=CN23)cc1 (stereo not given)	60.7%
O=C(C[n+]1cccc2ccccc21)c1ccc(O)c(O)c1	50.6%
COc1ccc(C(=O)c2nc3ccccc3n2CC(=O)c2ccc(F)cc2)cc1	88.3%
CC(=O)[C@@H]1CC[C@]2(CO)CC[C@]3(C)[C@H](CC[C@@H]4[C@@]5(C)CCCNC(C)(C)[C@@H]5CC[C@]43C)[C@@H]12	84.4%
NS(=O)(=O)c1ccc(CCN2C(=O)C=CC2=O)cc1	84.5%
Nc1ccccc1NC(=O)c1ccc(-n2nc(-c3ccccc3)c3ccccc32)cc1	-62.7% (active)
N#CC1C(C#N)C2c3ccccc3C=CN2C1C(=O)c1ccc(Br)cc1 (stereo not given)	99.2%
O=C(CNCCN1CCOCC1)N1c2cccc3cccc(c23)N(C(=O)CNCCN2CCOCC2)C1c1cn(-c2ccccc2)nc1-c1cccc([N+](=O)[O-])c1	65.1%
C=C(C)[C@@H]1CC[C@]2(C(=O)N[C@H](CO)Cc3ccccc3)CC[C@]3(C)[C@H](CC[C@@H]4[C@@]5(C)CCCNC(C)(C)[C@@H]5CC[C@]43C)[C@@H]12	-92.6% (active)
